L929 necroptosis = inhibitors of zVAD-triggered necroptosis, primary screen, L929 cells | L929 zVAD necroptosis rescue, ATP luminescence, 24 h; with zVAD 60 µM | viability rescue, % at 10 µM | 0.38% of 220,000 active;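 active = activation, scaled between plate controls, above about 75%, limit read from the data; inactive = activation under that limit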;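 also: 0% = zVAD with DMSO and 100% = DMSO alone without zVAD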
Redox H2O2 prof = compounds producing H2O2 with reducing agent – biochemical, NIH compound library profiling, artefact control for MLSCN library redox annotation, primary screen. DTT-dependent redox cycling H2O2, phenol red/HRP absorbance; 100% = 100 µM peroxide control, 0% = buffer. activation, % at 10 µM. 0.03% of 200,000 active. AID 878, 2007;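 active = activation of at least 50% relative to the plate's high and low controls in the primary single-dose screen; inactive = activation below 50%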;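 also: compound incubated with DTT at 0.8 mM final as the reducing agent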
PERK inhibitor = block of dimerizer-induced PERK translation repression, primary screen, PERK inhibitor project, CHO PERK-DD cells, SEAP luminescence, HTS; Eukaryotic translation initiation factor 2-alpha kinase 3 (Homo sapiens), Q9NZJ5; CHO PERK-DD fusion, SEAP luminescence translation reporter; inhibition, % at 5.6 µM; 0.17% of 220,000 active; AID 1416, 2008;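 active = inhibition above the mean inhibition of all tested compounds plus 3 SD, set separately per screening campaign, cut at about 2.9% in these data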;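 also: PERK kinase domain activated by AP20187 dimerizer at 100 nM; 0% = DMSO with dimerizer and 100% = rapamycin at 8.4 µM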
PKD1 kinase inh = inhibitors of human PKD1 kinase, biochemical, fluorescence polarization; PKD1 kinase fluorescence polarization assay; Serine/threonine-protein kinase D1 (Homo sapiens), Q15139; inhibition, % (no concentration beside the values); 0.056% of 200,000 active; in the data active = inhibition above about 50%
TNF necrop inh = inhibitors of TNF-alpha triggered necroptosis, primary screen, cell-based, Jurkat FADD-/-, single concentration | Jurkat FADD-/- TNF necroptosis rescue, ATP luminescence, 24 h; 0 = TNF only, 100 = no-TNF cells | activation (protection from cell death), % at 10 µM | 0.068% of 220,000 active | AID 463075, 2010;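 active = activation, meaning protection from cell death, of at least 50% relative to plate controls; inactive = activation below 50%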;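 also: necroptosis triggered by 40 ng/mL TNF-alpha added together with compound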
WT yeast gro inh = growth inhibition of WT strain, primary screen, mitochondrial fusion inhibitor project, WT and mutant strains, chemical genetic. AID 1362, 2008. mitochondrial fusion phenotypic screen. inhibition, % at 10 µM. 2.1% of 190,000 active; in the data active = inhibition above about 58%; tested in S. cerevisiae
The depositor's hits bear a star; . = not tested or not shown. The list is not random: actives were taken first. Their share in the collection is about 2.4%.

SMILES | L929 necroptosis | Redox H2O2 prof | PERK inhibitor | PKD1 kinase inh | TNF necrop inh | WT yeast gro inh
CCN1CCN(c2ncnc3c2c(-c2ccccc2)cn3-c2ccc(F)cc2)CC1 | -0.8 | -0.9 | 0.2 | -8.1 | 2.5 | 26.0
Oc1ccc(Nc2nc(-c3ccc4ccccc4c3)cs2)cc1 | 73.6 | 0.0 | -0.7 | -4.5 | -22.1 | 58.2
C/C(=N\NC(=O)c1ccc([N+](=O)[O-])c(C)c1)c1ccccc1Cl | 1.2 | -0.3 | 1.0 | -7.8 | 1.5 | 6.2
CCOc1ccc2nc(NC(=O)C(NS(=O)(=O)c3cccc4nsnc34)C(C)C)sc2c1 (stereo not drawn) | 0.1 | -0.6 | -0.3 | 8.9 | -2.2 | 3.4
COc1cccc(-c2nn(-c3ccccc3)cc2CN(C)C(C)c2ccon2)c1 (stereo not drawn) | 1.2 | 0.6 | -1.4 | -6.0 | 2.0 | 48.5
O=C(O)C1CCCCC1C(=O)Nc1ccc(F)c(F)c1 (stereo not drawn) | 0.6 | 0.4 | 0.2 | -8.8 | 0.4 | 0.7
Cc1nc2ccc(S(=O)(=O)Nc3ccc(-c4nc5cccnc5s4)cc3)cc2s1 | . | 0.2 | 0.0 | -10.2 | 1.4 | 22.6
COc1cc(-c2nnc(SCc3c(F)cccc3Cl)o2)cc(OC)c1OC | -0.1 | 2.1 | -1.6 | -2.2 | -1.8 | 64.1*
CN(C)NC(=S)NC1CCS(=O)(=O)C1 (stereo not drawn) | -0.5 | . | -0.8 | . | 1.1 | .
C=C(C)COc1ccc(-c2nc(N)nc(C)c2Oc2ccccc2OC)c(O)c1 | -0.4 | -1.3 | -0.6 | -12.8 | 1.8 | 73.1*
C=C(C)COc1ccc(-c2nc(N)ncc2-c2ccc(OC)cc2)c(O)c1 | 3.0 | 2.7 | 0.1 | 2.4 | -1.5 | 83.9*
CC(=O)c1c(C)[nH]c(C(=O)CSc2nnc(-c3ccc(Cl)cc3)n2CC2CCCO2)c1C (stereo not drawn) | 0.6 | 0.1 | -1.9 | -1.0 | 0.5 | 70.1*
CN1CCOCCOCCN(C)C(=O)N2CCOCCOCCN(CCOCC2)C1=O | 0.2 | 0.2 | 3.6* | 2.1 | 0.0 | -11.1
O=C(c1ccco1)N1CCN(c2c(-c3ccccc3)c3cc(Cl)ccc3[nH]c2=O)CC1 | 0.6 | 0.8 | -1.1 | 0.5 | -4.7 | 85.8*
O=C1C(=O)N(Cc2ccccc2)C(=O)N1CCOc1ccccc1 | -0.4 | 0.7 | 1.8 | -4.3 | 1.3 | 0.5
COc1ccc(N2CCN(C(=O)c3cccn4c(=O)c5ccccc5nc34)CC2)cc1 | 8.3 | -1.0 | 1.3 | 2.8 | -0.1 | -7.6
COc1cccc(NC(=S)N(CCCN2CCCC2)Cc2cccn2Cc2ccc(Cl)cc2)c1 | -0.2 | 0.2 | 0.3 | -4.8 | -2.6 | 59.1*
Cc1ccc(NC(=S)Nc2cccc3cnccc23)cc1C | 0.9 | 0.0 | -1.3 | 6.7 | -0.7 | 59.2*
CC(C)(C)SCCNC(=O)CN(c1ccc(F)cc1)S(=O)(=O)c1ccccc1 | 0.3 | -1.8 | -0.5 | -2.7 | -0.8 | 3.4
O=C(COC(=O)c1cccs1)Nc1cccc(S(=O)(=O)N2CCOCC2)c1 | 1.1 | 0.4 | 0.9 | 4.0 | 4.6 | 5.5
CC(C)COC(=O)Cn1cnc2ccc(Br)cc2c1=O | 0.9 | 0.7 | -1.0 | 9.2 | 56.9* | -2.1
Cc1nc2cc(-c3ccc(Cl)cc3)nn2c(NCCN(C)C)c1C | 14.6 | 0.2 | 0.0 | 1.5 | -11.6 | 22.4
CN1C=CC=C/C1=C1\SC(=S)N(c2ccccc2)C1=O | -0.2 | -3.7 | 0.5 | -8.7 | -3.3 | 66.0*
CCc1ccc(-c2cc(C(F)(F)F)n3nc(C(=O)Nc4c(C)nn(Cc5ccc(F)cc5)c4C)cc3n2)s1 | 0.5 | 0.0 | 0.0 | 0.4 | 2.1 | 18.8
O=C(c1ccc(Cl)c([N+](=O)[O-])c1)N1CCN(c2ccccn2)CC1 | 0.4 | 0.1 | 0.9 | 13.8 | 1.8 | 3.2
SMILES | L929 necroptosis | Redox H2O2 prof | PERK inhibitor | PKD1 kinase inh | TNF necrop inh | WT yeast gro inh
Clc1ccc(-c2nnc3n2CCCC3)cc1 | 0.3 | 3.3 | 1.2 | -6.4 | -3.7 | 0.6
CC(=O)Nc1ccc(S(=O)(=O)N2CCSC2c2ccc(Cl)cc2)cc1 (stereo not drawn) | 0.7 | 2.1 | -0.6 | 7.5 | -4.7 | 78.0*
CCCCCOc1ccc2oc(=O)c3c(c2c1)CCCN3C(=O)CN1CCCC(C(=O)OCC)C1 (stereo not drawn) | -0.4 | 0.2 | -0.7 | 3.2 | -0.6 | 80.4*
CC(Nc1ccc(Br)cn1)c1cc(Cl)ccc1O (stereo not drawn) | 0.6 | -0.1 | -0.7 | -1.2 | 25.6 | 72.5*
O=Cc1ccc(OCc2nnsc2Cl)cc1 | 2.7 | -1.4 | 0.2 | 9.3 | 1.4 | -10.7
CCCCC1CCC(c2nc(-c3cccnc3)no2)CC1 (stereo not drawn) | 2.5 | 0.2 | 0.7 | -17.2 | 1.6 | 68.1*
Oc1c(Br)cc(Br)cc1/C=N/c1nc2c(s1)CCCC2 | -0.1 | -4.7 | 0.0 | -6.6 | -9.0 | 10.2
CN1C(=O)/C(=C/c2ccccc2OCc2cccc(F)c2)NC1=S | -0.1 | 3.9 | 0.2 | 13.7 | -2.7 | 14.0
COc1ccc(CN(C)C(=O)COC(=O)c2c(-c3ccccc3Cl)noc2C)cc1 | -0.4 | -0.8 | 0.1 | 0.5 | 0.4 | 13.1
COC(=O)C1CCN(C(=O)c2cc(OC)c(OC)c(OC)c2)CC1 | -0.2 | -0.3 | 0.1 | 10.7 | 0.2 | 77.7*
COC(=O)[C@H](C)NC(=O)Nc1ccc(OC)c(OC)c1 | 0.1 | 4.6 | 0.0 | 1.4 | -1.9 | -5.0
CCNC(=S)NNC(=O)c1cc(-c2ccc(OCC)cc2)nc2ccccc12 | -0.9 | -6.0 | -1.2 | -7.0 | -23.5 | 65.9*
CSc1nc(N2CCN(c3ccccc3Cl)CC2)c2ccccc2n1 | 0.5 | -1.2 | -0.1 | 7.0 | -1.2 | 62.6*
O=C(Nc1nc(-c2ccccc2)cs1)c1ccccc1NS(=O)(=O)c1ccc(F)cc1 | 2.8 | 0.4 | 0.1 | -2.7 | -9.7 | 77.9*
O=C(COC(=O)c1ccc(=O)[nH]c1)Nc1cccc(S(=O)(=O)N2CCOCC2)c1 | -0.3 | . | 2.9* | . | 0.4 | .
COc1cc2oc(-c3ccc(O)cc3)cc(=O)c2c(OC)c1O | 6.5 | . | 1.1 | . | -2.3 | .
NC(=O)c1cc2c3ccccc3ccn2c1-c1ccccc1 | -0.1 | . | 1.0 | . | -11.8 | .
Cc1cccc(N2CCN(C(=O)C(Cc3ccccc3)n3cccc3)CC2)c1C (stereo not drawn) | 20.4 | -0.3 | 0.0 | -11.3 | -0.5 | 68.9*
COc1ccc(CCNc2nc(=S)[nH]c3cc(OC)c(OC)cc23)cc1OC | 82.0* | -0.4 | -1.1 | -4.6 | -2.4 | -4.4
CCOc1ccc(C(c2c(NC(=O)c3ccccc3)sc(C)c2C)N2CCN(C)CC2)cc1 (stereo not drawn) | 1.9 | 0.7 | -0.6 | 0.2 | 2.8 | 77.9*
Cc1ccc(C(=O)NC(=S)Nc2ccccc2C(F)(F)F)cc1C | 0.5 | 1.5 | 0.9 | -23.8 | -1.8 | 80.3*
